This is a sample that favours compounds with a hit; in the whole collection about 11% have one here.
Tau fibril ThT: blocks human tau fibril formation measured by thioflavin T. recombinant tau K18 P301L, heparin-induced fibrillization, ThT fluorescence. Potency, µM (titrated, usually from 57.4 µM), for the others: top-dose activity, negative = inhibition, hits mostly inhibitors. 270,000 compounds, 2.1% hits; note: potency is the fitted concentration of half-maximal effect; nearly all actives have a fitted effect of over 55% in size
Target sequence (P10636 561-689 P618L limits assumed): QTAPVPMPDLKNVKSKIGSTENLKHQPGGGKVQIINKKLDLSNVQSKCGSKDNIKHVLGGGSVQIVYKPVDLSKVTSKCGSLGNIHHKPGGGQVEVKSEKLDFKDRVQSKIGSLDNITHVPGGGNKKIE
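K18 P301L tau (15 uM + 0.24 uM Alexa 594-tagged), heparin 20 uM, NaOAc pH 7, 6 h 37 C; ThT 30 uM, 1 h RT, ex 450/em 510 nm.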
Sfp PPTase inh: Sfp phosphopantetheinyl transferase inhibition | Q9F4F7 | Biochemical Sfp PPTase activity, qHTS | Potency, µM, inactives show largest response in the series, negative = inhibition, actives largely listed as inhibitors | 310,000 compounds, 3.5% hits | AID 1490;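 note: the enzyme is Sfp with the accession as filed and its product quenches rhodamine fluorescence; potency is the fitted concentration of half-maximal effect; 0% = enzyme reaction without inhibitor and -100% = no enzyme wells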
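Buffer: 50 mM Hepes-Na pH 7.6, 10 mM MgCl2, 0.01% Nonidet P-40, 0.01% BSA. Enzyme 15 nM, pre-exposed to compound 15 min; substrates then added and fluorescence change tracked over 30 min.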
Coupling enz: coupling enzyme interference in Giardia aldolase counter-screen | activity change, negative = inhibition, % at 58.2 µM, hits read low | 290,000 compounds, 0.67% hits | coupling enzyme system counterscreen, AmpLite Red fluorescence; in the data active = activity change below about -30%
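Coupling enzymes only (glyceraldehyde-3-phosphate) + compound, at 57.5 uM final, 10 min RT; add substrate/coupling/AmpLite Red mix, 20 min RT; fluorescence ex 525/em 598 nm. Actives flag coupling-system interference.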
Tau FP inhib: tau fibrillization inhibition (FP); K18 P301L tau heparin fibrillization, Alexa594 FP, 6 h; Potency, µM (highest dose often 57.7 µM), for the others: at the top dose activity, negative = inhibition, hits mostly inhibitors; 280,000 compounds, 0.39% hits; AID 1468; note: potency is the fitted concentration of half-maximal effect; nearly all actives have a fitted effect of over 55% in size
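Compound effects on tau fibrillization are measured by Alexa 594 fluorescence polarization (ex 555, em 632 nm). K18 P301L tau is used at 15 uM with 0.24 uM labeled tracer, and 20 uM heparin induces aggregation over 6 hr at 37 C.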
G9a inh: blocks human histone lysine methyltransferase G9a. Q96KQ7. G9a H3K9 monomethylation, AlphaScreen, 2 h. Potency, µM (titrated, usually from 102 µM), for the others: top-dose activity, negative = inhibition, hits mostly inhibitors. 350,000 compounds, 8.8% hits. AID 504332; note: potency is the fitted concentration of half-maximal effect; nearly all actives have a fitted effect of over 75% in size
Target sequence (Q96KQ7 913-1193 limits assumed): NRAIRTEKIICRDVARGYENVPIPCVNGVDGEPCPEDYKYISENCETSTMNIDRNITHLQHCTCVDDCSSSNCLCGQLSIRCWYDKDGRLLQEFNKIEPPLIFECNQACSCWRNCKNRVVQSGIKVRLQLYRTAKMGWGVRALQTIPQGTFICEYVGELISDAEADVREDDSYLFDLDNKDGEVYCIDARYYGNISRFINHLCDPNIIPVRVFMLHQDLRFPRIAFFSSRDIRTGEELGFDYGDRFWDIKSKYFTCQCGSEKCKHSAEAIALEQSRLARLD
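Step 1: enzyme (final 20 nM) with compound, 15 min RT. Step 2: substrate peptide 500 nM and SAM 20 uM, 2 h RT. Step 3: anti-H3K9me1 antibody and AlphaScreen beads, 10 min, then plate read.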
Tau fluor cs: counter-screen for tau fibril formation inhibitors | tau K18 P301L (four-repeat tau fragment) Alexa594 fluorescence, heparin fibrillization | Potency, µM (series often up to 57.7 µM), without a hit: top-dose activity change, negative = decrease | 280,000 compounds, 0.93% hits; note: potency is the fitted concentration of half-maximal effect; nearly all actives have a fitted effect of over 55% in size
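Human K18 P301L tau (15 uM unlabeled plus 0.24 uM Alexa 594-labeled, final) in 100 mM sodium acetate pH 7 was mixed with compound and 20 uM heparin and incubated 6 hr at 37 C.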
Active calls of the source: *; u = inconclusive; x = no result shown; [ ] = remark or other dose. Unless noted, calls come from the whole dose curve; as a rule, active = well fitted curve in the direction sought with a large enough effect; inconclusive = small, poorly fitted or top-dose-only effect, or another doubt; inactive = no such curve, though single readings can be large; an effect the other way counts as inactive or inconclusive. Unless noted, % is set by controls: 0 for no effect and ±100 for the full control effect.

SMILES | Tau fibril ThT | Sfp PPTase inh | Coupling enz | Tau FP inhib | G9a inh | Tau fluor cs
COc1ccccc1CNc1nc2nc(C)c(Cl)c(=O)n2[nH]1 | -12% | 13% | 1 | 0% | 13µM* | -11%
CCn1nc(C(=O)NNC(=O)c2ccccc2)c2ccccc2c1=O | x | x | x | x | 3%[2.33 µM] | x
Cc1nnc(-c2cccc(Br)c2)c2cn(-c3ccccc3Cl)nc12 | -13% | 56µM* | 2 | -2% | 13%[12.7 µM] | -6%
COc1ccc(C(=O)NC(=S)Nc2nc(C)c(C(=O)N(C)C)s2)cc1 | -11% | 63µM* | 8 | -4% | u | -7%
COc1ccccc1[C@@H]1C(c2cccc(Cl)c2)=NN(c2ccccc2)[C@H]1C(=O)N1CCOC1=O | -7% | 6% | -2 | -7% | 178%[59 µM] | u
O=C(CNCC1CCCCC1)Nc1cccc(S(=O)(=O)N2CCOCC2)c1 | 5% | u | 0 | 1% | 18µM* | 10%
CCCCn1c(SCC(N)=O)nc2ccc(N3CCOCC3)cc2c1=O | -7% | u | -40* | 1% | u | -13%
CNC(=S)Nc1cccc(C(=O)O)c1 | 8% | 56µM* | 0 | 2% | 18%[12.7 µM] | 11%
COc1ccc(-n2ncc3c2ncn2nc(COc4ccc(Cl)cc4)nc32)cc1 | u | x | x | 4% | 9%[59 µM] | 0%
O=C(N/N=C\C=C\c1ccco1)c1cncc(Br)c1 | x | 40µM* | -11 | -8% | u | -3%
COc1cc(O)c(C(=O)c2ccccc2)cc1O | 7.9µM* | 11µM* | -47* | 14µM* | x | 13µM*[quencher]
O=C(NC(=S)Nc1cccc2cnccc12)c1ccccc1 | 4% | 45µM* | -29 | 10% | 40µM* | -1%
O=C(NC(=S)NCCCN1CCOCC1)c1ccc([N+](=O)[O-])cc1 | -7% | -13% | 0 | -1% | u | -12%
N#Cc1c(NC(=O)c2ccccc2)sc2c1CCCCC2 | -6% | 1% | -4 | -5% | 11%[59 µM] | -10%
C[C@H]1C(c2ccccc2)=NN(c2ccccc2)[C@@H]1CO | u | -5% | 0 | u | u | u
COc1ccc(C(=O)NCC(c2cccs2)S(=O)(=O)c2ccc(F)c(C)c2)cc1 (stereo not given) | -3% | x | x | 0% | 1%[59 µM] | -7%
COCCn1c(-c2ccc(OC)cc2)cnc1SCC(=O)Nc1cc(C)on1 | -18% | 4% | 7 | 0% | 79µM* | -13%
CCC(C)[C@H](NC(=O)[C@@H]1CSC2c3ccccc3C(=O)N21)C(=O)NCc1ccncc1 (stereo not given in full) | x | 13% | x | x | u | x
CCN1CCN(c2oc(-c3ccc(COc4ccc(OC)cc4)o3)nc2C#N)CC1 | u | x | x | 0% | 14µM* | u
CCCCN1C(=O)C(=O)N(CC(=O)N2N=C3/C(=C/c4ccco4)CCCC3C2c2ccco2)C1=O (stereo not given) | -5% | 45µM* | 0 | -7% | u | -8%
N=C1/C(=C\c2ccc(Br)o2)C(=O)N=C2SC(CC(=O)N3CCCCC3)=NN12 | x | 4% | 14 | x | 45µM* | x
CCOc1ccc(C2NC(=O)C(C#N)=C(S)N2c2ccc(C)cc2)cc1OC (stereo not given) | 32µM* | 45µM* | 7 | u | u | -24%
Cc1ccc(C)c(OCCCN2CCNCC2)c1 | x | -6% | 0 | x | u | x
O=C(Nc1cc(NC(=O)c2ccccc2)c(C(=O)O)cc1C(=O)O)c1ccccc1 | u | 15% | 1 | 11% | x | -7%
Cc1ccc(OCc2ccc(C(=O)O)o2)c([N+](=O)[O-])c1 | 4% | -12% | 2 | -3% | 50µM* | 3%
CC(C)CC(=O)NC(NC(=S)Nc1ccccc1)C(Cl)(Cl)Cl (stereo not given) | 4% | 4% | -1 | 1% | 32µM* | 2%
COC(=O)c1c(NC(=O)CN2C(=O)C(=O)N(CC(C)C)C2=O)sc(C)c1C | x | -2% | x | x | x | x
CC1CCN(c2ccc(C(=O)NCc3ccco3)cc2[N+](=O)[O-])CC1 | u | -6% | -7 | 3% | 25µM* | -25%
Cc1ccc(Cn2ccnc2SCC(=O)Nc2ccccc2C(F)(F)F)cc1 | -9% | x | x | 0% | u | -14%
